# Shown are actives, neighbours in structure and some others; about 1.7% of the full set was active somewhere.
# GLP1R cytotox: cytotoxic in the GLP-1 receptor inverse agonist counter-screen; HEK293 cAMP-luciferase reporter cells, luminescence, 24 h; Potency, µM (titrated, usually from 38.3 µM), without a hit: at the highest dose activity change, negative = inhibition, most hits filed as inhibitors; 0.13% of 410,000 active; AID 624418;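 further: loss of luciferase light is scored as toxicity; on the % scale 0 is the no-effect control and ±100 the full control effect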
#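 MLSMR compounds, 24 hr on cells at 37 deg C/5% CO2; luminescence after luciferase reagent (12 min RT). Inhibition counted as the undesired cytotoxic outcome.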
# GLP-1R inv ag: inverse agonists of human GLP-1 receptor; P43220; HEK293 GLP-1R CRE-luciferase, luminescence, 24 h; GLP-1R form is constitutively active; Potency, µM (highest dose often 38.3 µM), for inactives: at the highest dose activity change, negative = inhibition, actives largely listed as inhibitors; 1.6% of 410,000 active; further: on the % scale 0 is the no-effect control and ±100 the full control effect; nearly all actives have a fitted effect of over 55% in size
#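 Inverse agonism was detected as reduced cAMP-driven luciferase luminescence after 24 h compound treatment. The cells were HEK293 clones expressing constitutively active human GLP-1R with the reporter. Reporter-only and GPR119 cell lines served as counterscreen controls.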
# GLP1R ag: GLP-1 receptor (human) agonism. P43220. HEK293 GLP-1R CRE-luciferase, luminescence, 4-6 h; cells express a hypersensitive GLP-1R form. Potency, µM (series often up to 45.6 µM), for the others: at the top dose activation, usual class: activators. 0.007% of 380,000 active. AID 624172; further: % of control where 0% means no effect
# PTHR1 ag: PTHR1 (human) receptor agonism. Q03431. HEK293 GP2 PTHR1 cells, GloSensor cAMP luminescence, 1 h. Potency, µM (series often up to 115 µM), for the others: top-dose activation, most hits filed as activators. 0.075% of 410,000 active. AID 743266; further: nearly all actives have a fitted effect of over 55% in size
# Target sequence (Q03431 whole entry, looked up): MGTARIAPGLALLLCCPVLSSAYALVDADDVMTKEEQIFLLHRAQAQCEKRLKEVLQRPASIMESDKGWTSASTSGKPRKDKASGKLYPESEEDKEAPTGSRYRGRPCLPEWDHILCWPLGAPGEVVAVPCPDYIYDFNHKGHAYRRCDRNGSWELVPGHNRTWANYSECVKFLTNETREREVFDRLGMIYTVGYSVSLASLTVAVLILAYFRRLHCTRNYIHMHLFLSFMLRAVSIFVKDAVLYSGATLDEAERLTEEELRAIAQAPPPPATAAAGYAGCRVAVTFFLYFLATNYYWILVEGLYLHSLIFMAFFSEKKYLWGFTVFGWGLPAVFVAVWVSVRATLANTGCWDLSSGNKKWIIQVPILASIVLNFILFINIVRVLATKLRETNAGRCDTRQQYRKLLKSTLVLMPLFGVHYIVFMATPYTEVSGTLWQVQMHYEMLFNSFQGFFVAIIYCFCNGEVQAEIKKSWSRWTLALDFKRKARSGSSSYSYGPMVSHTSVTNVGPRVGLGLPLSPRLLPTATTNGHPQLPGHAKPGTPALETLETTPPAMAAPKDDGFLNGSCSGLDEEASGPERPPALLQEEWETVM
#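 HEK-293-derived GP2 cells expressing PTHR1 and a GloSensor cAMP reporter, 3,000/well, plated overnight, given luciferin plus IBMX (each 0.5 mM as added) for 1 h at 37 °C, then compound for 1 h at 37 °C. Luminescence was read after 15 min at room temperature.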
# Starred values were filed as active, the others as inactive; i = inactive; ? = inconclusive; / = not tested or not shown; [ ] = dose if it differs, or a comment. The call rests on the fitted dose curve; in most records, active means well fitted curve in the direction sought with a large enough effect; inconclusive means small, poorly fitted or top-dose-only effect, or another doubt; inactive means no such curve, though single readings can be large; an effect the other way counts as inactive or inconclusive. Potency means the concentration at half of the fitted maximal effect.
SMILES,GLP1R cytotox,GLP-1R inv ag,GLP1R ag,PTHR1 ag
N#C/C(=C1/SC[C@@H](c2ccc(Cl)cc2Cl)S1)n1ccnc1,/,/,8.5%,/
Cc1cc(=O)[nH]c(SCC(=O)N2CCN(C(c3ccccc3)c3ccccc3)CC2)n1,13.3%,5.62µM*,-0.4%,i
[O-]/C(=C(\C(=S)Nc1ccc(SC(F)F)cc1)[n+]1cccc(CO)c1)c1ccc(Cl)s1,?,5.01µM*,10.3%,-9.7%
CCc1ccc(CNC(=O)C(C)n2ccc3cc(S(=O)(=O)N4CCCCCC4)ccc32)cc1 (centres undefined),-9.8%,10µM*,/,i
CN1C2CCC1CC(NC(=O)CSCc1ccc(Cl)cc1Cl)C2 (centres undefined),3.6%,7.08µM*,5.7%,i
Cc1ccc(S(=O)(=O)C(CNS(=O)(=O)c2ccc(F)c(C(F)(F)F)c2)c2ccco2)cc1 (centres undefined),1.0%,-26.8%,/,-24.7%
CCOc1ccc(NC(=O)c2ccc(F)c(S(=O)(=O)N(Cc3ccc(C(=O)OC)cc3)Cc3ccc(OC)c(OC)c3)c2)cc1,-14.3%,-12.5%,/,i
Cc1cc(C)n2nc(N)c(N=Nc3ccccc3)c2n1,10µM*,-6.6%,16.3%,-3.2%
Cc1cc(CC(C)C)n(-c2nc3ccccc3c(=O)n2OCc2ccccc2)n1,-15.5%,7.08µM*,0.8%,-24.9%[57.5 µM]
Cc1cc(Cl)ccc1OCC(=O)N(Cc1sccc1C)C1CCS(=O)(=O)C1 (centres undefined),1.3%,1.6%,/,-17.5%
COc1cc(NC(=O)c2cnc(N)s2)cc(C(=O)Nc2cccc(C(F)(F)F)c2)c1,13.0%,12.6µM*,-1.0%,-35.3%
Cc1ccc(NC(=O)Cn2cc(S(=O)(=O)Cc3ccc(F)cc3)c3ccccc32)cc1Cl,-15.3%,?,/,-20.5%
Cc1ccc2c(CC(=O)Nc3ccc(S(=O)(=O)N4CCCCC4C)cc3)coc2c1 (centres undefined),-6.3%,11.2µM*,/,i
O=C(NCc1ccccc1Cl)C(=O)NCC(c1ccc2c(c1)OCO2)N1CCOCC1 (centres undefined),2.8%,-0.7%,/,i
C=CCN(c1ccccc1)S(=O)(=O)c1ccc2c(c1)NC(=O)C(C)S2 (centres undefined),0.2%,7.08µM*,1.0%,-11.8%
Cc1csc(NC(=O)CSc2nnc3c4ccccc4nc(C(C)(C)C)n23)n1,2.51µM*,?,-4.3%,-18.3%
Cc1ccc(S(=O)(=O)N2CCC(C(=O)NCc3ccccc3CN3CCCC3)CC2)cc1C,-27.4%,4.47µM*,-0.3%,i
CCOc1ccc(C(=O)Nc2cc(C)ccn2)cc1,4.0%,3.98µM*,-3.3%,-41.4%
Cc1ccc(Nc2cc(C)nc(NCc3ccccc3)n2)cc1,?,?,11.1%,i
Cc1c(CC(=O)NCCc2ccccc2)c(=O)oc2c(C)c3occ(C(C)(C)C)c3cc12,-8.6%,1.9%,/,-21.0%
COc1ccc(/C=C2\SC(=S)N(CCCC(=O)N3CCCCC3CCO)C2=O)cc1 (centres undefined),?,10µM*,6.4%,i
Cc1ccc(-c2nc(CS(=O)CC(=O)NC(C)CCc3ccccc3)c(C)o2)cc1 (centres undefined),-0.5%,8.91µM*,-0.4%,-14.3%
COc1ccc(S(=O)(=O)Nc2ccc3c(c2)CCCN3S(=O)(=O)c2ccc(C)cc2)cc1F,-11.2%,?,/,-26.1%
CC(C)c1ccc(C2c3c(-c4ccccc4O)n[nH]c3C(=O)N2Cc2ccncc2)cc1 (centres undefined),?,?,/,-19.9%
Cc1ccc(-c2nnc(SCC(=O)Nc3ccccc3F)o2)cc1,-8.3%,2.24µM*,-2.1%,-90.8%
SMILES,GLP1R cytotox,GLP-1R inv ag,GLP1R ag,PTHR1 ag
CC1=C(C(=O)OCc2ccc3c(c2)OCO3)C(c2ccccc2)NC(=O)N1 (centres undefined),?,3.16µM*,-0.6%,i
CCCCCCSc1cccc(-c2nc3cc(C)ccn3c2NCc2ccccc2)c1,?,5.01µM*,-0.5%,-25.0%
Cc1ccc(S(=O)(=O)c2nc(S(C)(=O)=O)sc2N2CCCCC2C)cc1 (centres undefined),-21.7%,3.55µM*,-2.6%,-45.0%
Cc1cc2n(n1)CCC(=O)N2Cc1ccc(C(=O)Nc2ccc(F)cc2F)cc1,?,?,/,-45.1%
Cc1cc(C)cc(NC(=O)CCN2C(=O)c3ccccc3Sc3ncccc32)c1,?,-8.2%,/,?
C=C(C)COc1ccc(-c2nc(N)nc(C(F)(F)F)c2-c2ccc(OC)cc2)c(O)c1,-3.3%,?,7.3%,-1.6%
COCCCNCCCCSc1ccc(Cl)cc1,-4.3%,11.2µM*,19.6%,i
C/C(=N\NC(=S)NC1CCCCC1)c1ccc(O)cc1,?,?,26.6%,?
S=C(c1ccc(-c2ccc(Cl)cc2Cl)o1)N1CCCCC1,-3.5%,10µM*,5.4%,-14.6%
CSc1ccccc1NC(=O)CN(C)Cc1ccc(Br)cc1,10.9%,7.08µM*,17.4%,i
Cc1cc(-c2ccc(C)c(S(=O)(=O)Nc3cccc(C#N)c3)c2)on1,-13.2%,?,/,-22.9%
Cc1cccc(C2=NN(c3ccccc3)[C@@H](C(=O)N3CCOC3=O)[C@@H]2c2ccc(Cl)cc2)c1,50.8%,?,-1.1%,-9.8%
C[C@@H]1O[C@@]2(CS1)CN1CCC2CC1,/,/,-2.2%,/
Cc1cccc(C2=NN(c3ccccc3)[C@@H](C(=O)N3CCOC3=O)[C@@H]2c2ccc(F)cc2)c1,124.8%,12.6µM*,1.1%,-8.6%
C=CCc1cc(Cl)ccc1OCCNCCCOC,?,4.47µM*,-0.5%,-2.3%
O=C(NCC1CCN(Cc2cccc(Cl)c2)CC1)Nc1ccccc1Cl,-8.0%,10µM*,9.9%,i
C=CCOc1c(Br)cc(CNc2ccc(NC(=O)CCC)cc2)cc1OCC,-11.8%,8.91µM*,-2.2%,-3.8%[57.5 µM]
Cc1ccc(CSc2ncc(Cl)c(C(=O)NCCc3ccc(S(N)(=O)=O)cc3)n2)cc1,0.4%,15.4%,/,-17.8%
Cc1ccc(-c2nc3n(n2)C(c2ccccc2Cl)C=C(c2ccc(Cl)cc2)N3)cc1 (centres undefined),30.1%,-8.6%,/,?
CC1(C)C([N+](=O)[O-])C(c2ccc(Cl)cc2)NC(c2ccc(Cl)cc2)C1[N+](=O)[O-] (centres undefined),38.0%,10µM*,-4.8%,-16.5%
Cc1ccc(CNC(=O)C(C)n2nc(C)c3sc4ccccc4c3c2=O)cc1 (centres undefined),-7.8%,-9.8%,/,44.7µM*
CCN1CCSc2ccc(C(=O)NCc3ccccc3Br)cc21,7.1%,10µM*,1.5%,-31.7%
O=C(O[C@H]1CN2CCC1CC2)N1CCc2ccccc2[C@@H]1c1ccccc1,/,/,0.5%,/
